Reference: PubChem BioAssay (NCI)
This is part of a sample that, as a whole, favours compounds with a hit. Of some 83,000 tested, about 20% had one in any assay.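 Note: values are percent growth. 100 is the growth of untreated cells, values between 100 and 0 indicate rising inhibition; between -100 and 0 indicates cell death.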 Values without a mark were called inactive. The source made the active and inactive calls. How the source made its calls: active means growth percent below 10; inactive means the rest.

Assays:
Test in all cases: NCI-60 one-dose screen, 48 h (100 = growth as untreated, 0 = no growth, -100 = all killed)
Conditions in all cases: 10 µM unless noted
HCT-15 colon = tested on: HCT-15 colon
HT29 colon = tested on: HT29 colon
SNB-75 CNS = tested on: SNB-75 CNS
SNB-19 CNS = tested on: SNB-19 CNS
U251 CNS = tested on: U251 CNS
PC-3 prostate = tested on: PC-3 prostate
SK-MEL-5 melanoma = tested on: SK-MEL-5 melanoma
UACC-62 melanoma = tested on: UACC-62 melanoma
LOX IMVI melanoma = tested on: LOX IMVI melanoma
SK-MEL-28 melanoma = tested on: SK-MEL-28 melanoma
SK-MEL-2 melanoma = tested on: SK-MEL-2 melanoma
EKVX NSCLC = tested on: EKVX NSCLC
SN12C renal = tested on: SN12C renal
UO-31 renal = tested on: UO-31 renal
TK-10 renal = tested on: TK-10 renal
ACHN renal = tested on: ACHN renal
CAKI-1 renal = tested on: CAKI-1 renal
A498 renal = tested on: A498 renal
CCRF-CEM leukemia = tested on: CCRF-CEM leukemia
MOLT-4 leukemia = tested on: MOLT-4 leukemia

Compound | growth (HCT-15 colon) | growth (HT29 colon) | growth (SNB-75 CNS) | growth (SNB-19 CNS) | growth (U251 CNS) | growth (PC-3 prostate) | growth (SK-MEL-5 melanoma) | growth (UACC-62 melanoma) | growth (LOX IMVI melanoma) | growth (SK-MEL-28 melanoma) | growth (SK-MEL-2 melanoma) | growth (EKVX NSCLC) | growth (SN12C renal) | growth (UO-31 renal) | growth (TK-10 renal) | growth (ACHN renal) | growth (CAKI-1 renal) | growth (A498 renal) | growth (CCRF-CEM leukemia) | growth (MOLT-4 leukemia)
CN1C(=O)N(C)C2C1NN=c1s/c(=C\c3ccc(Br)cc3)c(=O)n12 (stereo not drawn) | 22.8% | 10.7% | 11.4% | 34.9% | 29.3% | 18.3% | 14% | 27.9% | 35.8% | 71.1% | 52.7% | 50% | 50.2% | 53.4% | 60.4% | 43.2% | 38.6% | 20.2% | 10.3% | 40.3%
CCN(CC)CCNC(=O)n1cc(-c2ccncc2)c(-c2cc(Cl)cc(OC)c2)n1 | 86% | 31.3% | 48% | 76.5% | 75.4% | 79.8% | 84.8% | 70.3% | 78.7% | 91.3% | 92.3% | 43.4% | 70.2% | 43.8% | 30.1% | 57.1% | 68.1% | 63.7% | 83.3% | 82.1%
O=C(CSc1nc2c(n1Nc1ccccc1)-c1ccccc1SC2)Nc1nccs1 | 87.5% | 102% | 69.7% | 99.4% | 93.8% | 78.8% | 101% | 83.3% | 97.1% | 112% | 102% | 89.3% | 95.3% | 63.1% | 120% | 95.2% | 73.7% | 77% | 84.5% | 82.5%
CC1=CCC2C1CC=C(C)C(CC[C@H]1[C@@](C)(O)CCC3OC(C)(C)[C@H](OC(=O)c4ccccc4)CC[C@@]31C)C2(C)C (stereo partly drawn) | 81.9% | 76.6% | 75.9% | 105% | 61.2% | 26.2% | 79.9% | 67.4% | 67% | 109% | 81.3% | 69.6% | 80.6% | 80.8% | 97.5% | 94.1% | 67.7% | 110% | 99.6% | –
CCOC(=O)c1ccc2c(c1)[n+](=O)c(C(=O)c1ccc3ccccc3c1)c(C(F)(F)F)n2[O-] | -96.1% (active) | -97.4% (active) | -100% (active) | -85.5% (active) | -100% (active) | -99.2% (active) | -100% (active) | -97.2% (active) | -97.5% (active) | -96.3% (active) | -83.5% (active) | -56.8% (active) | -99.2% (active) | -96% (active) | -89.7% (active) | -100% (active) | -93.8% (active) | -62.4% (active) | – | –
Nc1c(Br)cc2c(c1Br)Cc1cc(Cl)ccc1-2 | 109% | 111% | 72.4% | 88.5% | 101% | 82.6% | 90.5% | 96.2% | 89.3% | 98.6% | 114% | 69.1% | 89.8% | 77.6% | 130% | 81.3% | 74.6% | 121% | 94.2% | 97.4%
COc1cccc(/C=N\Nc2ccc([N+](=O)[O-])cn2)c1O | 29.7% | 99.1% | 83.1% | 50.9% | 21.7% | 97.5% | 49.8% | 54.7% | 36.9% | 83.5% | 77.1% | 83.9% | 55% | 26.9% | 73.5% | 28.5% | 27.8% | 39.8% | 79.3% | 58%
COc1cc(/C=C\c2cc(/C=C\c3ccc(O)c(OC)c3)n(C(=O)Nc3ccc(C(F)(F)F)cc3)n2)ccc1O | 25.5% | 3.5% (active) | 71.8% | 48.7% | 9.71% (active) | 38% | 35.4% | 31.1% | 9.11% (active) | 58% | 84.5% | 61.3% | 36.9% | 42.9% | 77.7% | 65.8% | 55% | 108% | 3.42% (active) | 11.1%
O=c1c2cc(Cl)ccc2oc2ccc(OCCCCCN3CCCCCC3)cc12 | 30% | 5.64% (active) | 92.3% | 91.5% | 69.2% | 83.2% | 62.9% | 85.4% | 73.2% | 107% | 96.5% | 89.6% | 80.9% | 78.6% | 89.2% | 110% | 94.6% | 68.9% | 60.5% | 48.5%
C=C(C)[C@@H]1CC[C@]2(C(=O)O)CC[C@]3(C)[C@H](CC[C@@H]4[C@@]5(C)C[C@@H](CC#Cc6ccc(C(C)=O)s6)[C@H](O)C(C)(C)[C@@H]5CC[C@]43C)[C@@H]12 | 33.4% | 34.5% | 71.1% | 75.7% | 32.3% | 26% | 43.3% | 52.3% | 65% | 76.5% | 51.9% | 53.2% | 68% | 56.6% | 49.6% | 47.9% | 40.7% | -3.73% (active) | 44.7% | 32.5%
O=C1OCC2=C1C(c1ccccc1)c1cc3c(cc1N2CCO)OCO3 (stereo not drawn) | 24% | 12.5% | 31.4% | 36% | 20.3% | 24.5% | -12.3% (active) | 28.9% | 37% | 50.5% | 14.6% | 35.4% | 39% | 43.9% | 63.4% | 36.5% | 35.8% | 6.06% (active) | – | –
CC(SC(C)C(=O)N/N=C/c1cccc(Cl)c1)C(=O)N/N=C\c1cccc(Cl)c1 (stereo not drawn) | 86.5% | 79% | 83.7% | 89.5% | 48.2% | 53.5% | 98.2% | 92.1% | 7.06% (active) | 117% | 95.8% | 94.9% | 63.9% | 90.2% | 105% | 44% | 91.6% | 102% | 48.6% | 68.3%
CC(C)(CCc1ccccn1)C(=O)CCCc1ccccn1 | 108% | 97% | 102% | 94% | 100% | 89% | 104% | 89.8% | 94.2% | 115% | 98.7% | 105% | 94.8% | 85.9% | 97% | 97.4% | 98% | 96.3% | 84.8% | 101%
CS(=O)(=O)c1ccc(C(=O)N2N=C(c3ccccc3)CC2c2ccc3c(c2)OCO3)cc1 (stereo not drawn) | 85.7% | 104% | 88.2% | 103% | 91.4% | 85.1% | 101% | 96.4% | 95.5% | 106% | 89.8% | 93.4% | 94.4% | 66.5% | 107% | 107% | 92.5% | 86.2% | 105% | 52.4%
C=C(C)[C@@H]1CC[C@]2(C(=O)NS(=O)(=O)c3ccccc3)CC[C@]3(C)[C@H](CC[C@@H]4[C@@]5(C)CC[C@H](OC(=O)NS(=O)(=O)c6ccccc6)C(C)(C)[C@@H]5CC[C@]43C)[C@@H]12 | 5.41% (active) | 20.8% | 45.3% | 14.4% | 13% | 7.83% (active) | -24.6% (active) | -83.1% (active) | 4.7% (active) | -16.3% (active) | -6.1% (active) | 27.5% | 13% | 8.04% (active) | 24% | 14.6% | 24.8% | -2.66% (active) | – | –
